A selection: hits, their analogues and other compounds. The true share with any hit is near 14%.
Pf growth 48h – inhibits P. falciparum growth in the first generation, 48 h; P. falciparum luciferase growth in erythrocytes, 48 h; AID 504832; 310,000 tested, 5.9% active; Potency, µM (highest dose often 28.7 µM), hits mostly inhibitors
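Compounds are pin-transferred into medium, infected erythrocytes (2% hematocrit, 0.1% parasitemia final) are added, and plates sit one parasite generation at 37 C in 5% CO2. Detection reagent is then added and luminescence measured.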
Pf growth 96h – P. falciparum growth inhibition at 96 hours; P. falciparum luciferase reporter growth, 96 h; Potency, µM (series often up to 28.7 µM), usual class: inhibitors; 320,000 tested, 6.9% active; AID 504834
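Delayed-death screen, second-generation endpoint: infected erythrocytes, 2% hematocrit, 0.05% parasitemia final; 96 hours at 37 C, 5% CO2; luciferase detection reagent; luminescence decrease equals reduced growth.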
HCMV inh – blocks human cytomegalovirus replication | HFF cells, HCMV-luciferase reporter, 72 h; hits give low values | activity change, negative = inhibition, % at 57.5 µM | 410,000 tested, 4.5% active | AID 1259415; in the data active = activity change below about -60%; inconclusive = no clear call, values can overlap the other calls; inactive = above about -39%
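Inhibition of viral replication was scored as loss of reporter luminescence in HFFs infected with HCMV-luciferase (MOI 1 PFU/cell) for 72 h; compounds tested at 2 doses, normalized to buffer and Salinomycin controls.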
FBPA Giardia inh – Giardia lamblia aldolase inhibition; A8B2U2; purified Giardia FBPA; Potency, µM (highest dose often 59.6 µM), hits mostly inhibitors; 290,000 tested, 0.71% active; AID 2451; note: nearly all actives have a fitted effect of over 55% in size
Target sequence (A8B2U2 whole entry, looked up): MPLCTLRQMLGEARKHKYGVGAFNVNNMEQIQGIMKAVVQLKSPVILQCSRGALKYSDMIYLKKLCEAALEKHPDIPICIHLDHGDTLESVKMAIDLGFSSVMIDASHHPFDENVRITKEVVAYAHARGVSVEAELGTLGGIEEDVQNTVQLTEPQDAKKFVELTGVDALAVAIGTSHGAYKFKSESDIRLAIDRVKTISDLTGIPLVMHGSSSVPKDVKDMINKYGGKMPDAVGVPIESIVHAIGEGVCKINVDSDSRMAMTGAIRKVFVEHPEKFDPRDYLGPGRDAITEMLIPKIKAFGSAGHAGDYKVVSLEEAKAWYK
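40 nM FBPA preincubated 10 min at RT with compound (up to 57.5 uM final), then substrate plus GAPDH/TPI/NAD/arsenate coupling and diaphorase/resazurin added. Fluorescence read after 20 min at RT, 525/598 nm.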
Sm TGR block – S. mansoni TGR enzyme inhibition | Q962Y6 | purified TGR, DTNB reduction, TNB absorbance 405 nm | Potency, µM (top dose mostly 114 µM), usual class: inhibitors | 360,000 tested, 3% active | AID 485364; note: nearly all actives have a fitted effect of over 60% in size
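Kinetic colorimetric format: TGR-catalysed, NADPH-driven DTNB reduction monitored via TNB absorbance. Enzyme dispensed at 20 nM; compound exposure 15 min at room temperature before reaction start.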
Of the large screens only hits and unclear results are named; the others gave an inactive call. Unless noted, calls come from the whole dose curve; as a rule, active = well fitted curve in the direction sought with a large enough effect; inconclusive = small, poorly fitted or top-dose-only effect, or another doubt; inactive = no such curve, though single readings can be large; an effect the other way counts as inactive or inconclusive.

CS(=O)(=O)c1sc(C#N)c2c1C(=O)CC(c1ccccc1)C2 (centres undefined)	Pf growth 48h 11.7µM, Pf growth 96h inconclusive, HCMV inh -104.4, Sm TGR block 0.316µM
CCOC(=O)c1c(-c2ccc(C)o2)csc1NC(=O)CSc1nnc(C)s1	Pf growth 48h 12µM, Sm TGR block inconclusive
CCOC(=O)CCN1C(=O)[C@@H]2[C@H]3C(=CC[C@H]2C1=O)C(=O)[C@H]1O[C@H]1[C@H]3O	none (no result: Pf growth 48h, Pf growth 96h, HCMV inh, Sm TGR block)
COC(=O)C1=C(C(=O)OC)SC2(S1)C(C(=O)OC)=C(C(=O)OC)SC1=C2c2cc(C)cc(C)c2NC1(C)C	Pf growth 48h 5.86µM, Pf growth 96h inconclusive
CC(=O)NC(CC(=O)N(Cc1ccccc1)c1ccc(C)cc1)c1ccccc1 (centres undefined)	Pf growth 48h inconclusive, Pf growth 96h 13µM (no result: FBPA Giardia inh)
COc1ccc(C2=Nc3ccc(Br)cc3C(c3ccccc3)N2CC(=O)NN)cc1 (centres undefined)	Pf growth 48h 13.1µM
COc1ccc(NC(=O)CN(C)CC(=O)NCC(=O)Nc2ccc(F)cc2)cc1	none (no result: FBPA Giardia inh)
CN(C)/C=C1/C(=O)NC(=O)N(CCNc2ncc(C(F)(F)F)cc2Cl)C1=O	Sm TGR block 11µM
CC(C)=CC(=O)Nc1ccc(Cl)cc1	Pf growth 96h inconclusive
CCCCCCCCCCCCCCC[C@H](O)[C@@H](N)CO	none (no result: Pf growth 48h, Pf growth 96h, HCMV inh, Sm TGR block)
CCOC(=O)C1=C(c2ccccc2)NC(SCC)=C(C#N)C1c1cccnc1 (centres undefined)	Pf growth 48h inconclusive, Pf growth 96h 8.3µM, HCMV inh inconclusive
COc1ccc(CN(C(=O)CSc2nnc(-c3ccccc3C)o2)c2ccc(F)cc2)cc1	Pf growth 48h inconclusive, HCMV inh -75, Sm TGR block inconclusive
COc1ccc(S(=O)(=O)N(C)CC(=O)N2CCN(c3ccccc3)CC2)cc1	none
Cc1cc(F)ccc1-c1cc(C(=O)N2CCN(c3ccncc3)CC2)[nH]n1	none (no result: Pf growth 48h, Pf growth 96h, FBPA Giardia inh, Sm TGR block)
CCOC(=O)C1(CCCc2ccccc2)CCN(C(=O)c2cc(C)nn2CC)CC1	Pf growth 48h inconclusive, Pf growth 96h inconclusive, HCMV inh inconclusive
O=C1/C(=C/c2cccs2)SC(=S)N1N1CCOCC1	HCMV inh inconclusive, Sm TGR block inconclusive
N#Cc1nc(/C=C/c2ccc(F)cc2)oc1N1CCCCCC1	none (no result: Pf growth 48h, Pf growth 96h, FBPA Giardia inh)
CC(=O)NCCNc1nc(-c2ccc3c(c2)OCO3)nc2ccccc12	none (no result: Pf growth 48h, Pf growth 96h, HCMV inh, Sm TGR block)
Cc1cccc(Cn2ncc(Cl)c(Cl)c2=O)c1	HCMV inh -94
O=C(NCc1cc(C(F)(F)F)cc(C(F)(F)F)c1)C12CN(Cc3ccccc3)CC1C(c1cccc([N+](=O)[O-])c1)=NO2 (centres undefined)	Pf growth 48h 13µM, Pf growth 96h inconclusive (no result: HCMV inh)
O=C(CCl)N=c1sccn1Cc1ccc(Cl)cc1Cl	Pf growth 48h inconclusive, Pf growth 96h 12µM, HCMV inh -99, Sm TGR block 13µM
COc1ccc(-c2nc(CNC(=O)Nc3ccccc3)c(C)o2)cc1	none (no result: Pf growth 48h, Pf growth 96h, FBPA Giardia inh)
CCOC(=O)C1=C(C)NC2=C(C(=O)CC(c3cccs3)C2)C1c1cccs1 (centres undefined)	Pf growth 48h 4.1µM, Pf growth 96h inconclusive
CCC(=O)NC(c1ccccc1)c1c(O)ccc2ccccc12 (centres undefined)	Pf growth 48h 9.3µM, Pf growth 96h inconclusive
C=CCSC1=C(C#N)C(c2ccc(OCC)cc2)CC(=O)N1 (centres undefined)	Pf growth 96h 7.4µM (no result: Pf growth 48h)
CCCN(CCC)CC(O)Cn1cc(/C=C/C(=O)c2ccccc2)c2ccccc21 (centres undefined)	Pf growth 48h inconclusive
CC(C)[C@@H]1NC(=O)[C@H](CCCCN)NC(=O)[C@@H](Cc2c[nH]c3ccccc23)NC(=O)[C@H](Cc2ccc(O)cc2)NC(=O)[C@@H](NC(=O)[C@H](N)Cc2ccccc2)CSSC[C@@H](C(=O)N[C@@H](Cc2c[nH]c3ccccc23)C(N)=O)NC1=O	none (no result: Pf growth 48h, Pf growth 96h, HCMV inh, Sm TGR block)
CCc1ccccc1NC(=O)CN(C)C(=O)CSc1nn(-c2ccc(F)cc2)c(=S)s1	Pf growth 96h inconclusive
Cc1sc2cc3c(c(C(=O)c4ccccc4)[n+]2c1C)-c1cccc2cccc-3c12	Pf growth 48h 0.83µM, Pf growth 96h 0.33µM, HCMV inh -100
Nc1ccc(C2(c3ccc(N)cc3)c3ccccc3-c3ccccc32)cc1	HCMV inh -91
CC1=NNC(=O)/C1=C\c1cn(-c2ccccc2)nc1-c1ccccc1	Pf growth 48h inconclusive, HCMV inh -100 (no result: Sm TGR block)
O=C1c2cccc3cccc(c23)C(=O)N1CC1CCN(CC(O)COc2ccc3ccccc3c2)CC1 (centres undefined)	none (no result: FBPA Giardia inh)
O=C(CCSc1ccc(F)cc1)NNC(=O)c1ccccc1Cl	HCMV inh inconclusive (no result: FBPA Giardia inh)
CCOCCCNC(=O)c1ccc2c(=O)n(Cc3ccc(OC)cc3)c(=O)[nH]c2c1	Pf growth 48h 5.86µM, HCMV inh inconclusive
O=C(c1cc2cc(Br)ccc2[nH]1)N1CCc2ccccc21	Pf growth 48h inconclusive, Pf growth 96h 1.5µM
COc1ccccc1-n1cnc2c(c1=O)c1nc3ccccc3nc1n2-c1ccc(C)c(C)c1	Pf growth 48h inconclusive, Pf growth 96h 10µM, HCMV inh inconclusive

Screening results deposited in PubChem by National Center for Advancing Translational Sciences (NCATS).
